# Publication PMC7862700, “An all-to-all approach to the identification of sequence-specific readers for epigenetic DNA modifications on cytosine”
# Assays:
# Assay in all cases: DAPPL (digital affinity profiling via proximity ligation, sequencing); 10 mM Tris-HCl pH 7.5, 50 mM NaCl, 1 mM DTT, 4% glycerol, room temperature, 30 min; GST-TFs on glutathione beads, 16-mer random dsDNA library, 0.1% formaldehyde crosslink after washing; high values mean tight binding
# Settings in all cases: protein: recombinant; tags: N-terminal GST; dsDNA, one strand shown
# FLI1 = biological target: T1, FLI1 (Homo sapiens, UniProt Q01543 1-452)
# T1 sequence: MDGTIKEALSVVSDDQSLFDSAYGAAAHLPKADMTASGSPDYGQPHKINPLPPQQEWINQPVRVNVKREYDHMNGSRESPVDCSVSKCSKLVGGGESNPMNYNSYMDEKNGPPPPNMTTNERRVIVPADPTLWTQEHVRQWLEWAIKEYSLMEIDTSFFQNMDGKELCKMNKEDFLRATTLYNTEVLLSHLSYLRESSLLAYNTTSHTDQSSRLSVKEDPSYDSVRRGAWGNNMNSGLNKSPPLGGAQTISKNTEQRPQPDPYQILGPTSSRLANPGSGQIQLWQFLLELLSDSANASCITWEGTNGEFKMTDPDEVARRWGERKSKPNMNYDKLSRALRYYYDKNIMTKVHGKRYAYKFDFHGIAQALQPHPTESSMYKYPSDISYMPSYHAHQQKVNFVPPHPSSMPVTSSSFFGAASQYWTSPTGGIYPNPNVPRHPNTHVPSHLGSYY
# Method in brief: (§1)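 Binding signal is each hexamer's read frequency for a factor divided by its frequency in the tag-only sample. The factors were GST-fused human transcription factors from yeast, captured on glutathione beads, DNA-barcoded and pooled with that sample. Pools were incubated with 200 nmole of a random double-stranded 16-mer DNA library in Tris/NaCl/DTT/glycerol buffer at room temperature for 30 min, then washed, crosslinked with 0.1% formaldehyde, proximity-ligated with BsaI/T4 ligase (1 h, 37 °C), PCR-amplified and sequenced on an Illumina NextSeq500.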
# ELK1 = biological target: T2, ELK1 (Homo sapiens, UniProt P19419 1-428)
# T2 sequence: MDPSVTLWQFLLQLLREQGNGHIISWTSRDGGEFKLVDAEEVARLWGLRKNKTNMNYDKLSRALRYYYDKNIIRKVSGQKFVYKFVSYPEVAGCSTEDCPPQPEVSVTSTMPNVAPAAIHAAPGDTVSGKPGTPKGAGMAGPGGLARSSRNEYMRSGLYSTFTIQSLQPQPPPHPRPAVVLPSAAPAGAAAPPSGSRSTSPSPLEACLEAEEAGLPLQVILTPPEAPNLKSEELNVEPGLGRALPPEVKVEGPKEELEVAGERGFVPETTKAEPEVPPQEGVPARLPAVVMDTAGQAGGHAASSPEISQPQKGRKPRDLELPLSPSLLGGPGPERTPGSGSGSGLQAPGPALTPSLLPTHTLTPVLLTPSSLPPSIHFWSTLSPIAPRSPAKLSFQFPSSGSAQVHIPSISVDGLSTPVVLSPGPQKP
# Method in brief: as §1
# GABPA = biological target: T3, GABPA (Homo sapiens, UniProt Q06546 1-454)
# T3 sequence: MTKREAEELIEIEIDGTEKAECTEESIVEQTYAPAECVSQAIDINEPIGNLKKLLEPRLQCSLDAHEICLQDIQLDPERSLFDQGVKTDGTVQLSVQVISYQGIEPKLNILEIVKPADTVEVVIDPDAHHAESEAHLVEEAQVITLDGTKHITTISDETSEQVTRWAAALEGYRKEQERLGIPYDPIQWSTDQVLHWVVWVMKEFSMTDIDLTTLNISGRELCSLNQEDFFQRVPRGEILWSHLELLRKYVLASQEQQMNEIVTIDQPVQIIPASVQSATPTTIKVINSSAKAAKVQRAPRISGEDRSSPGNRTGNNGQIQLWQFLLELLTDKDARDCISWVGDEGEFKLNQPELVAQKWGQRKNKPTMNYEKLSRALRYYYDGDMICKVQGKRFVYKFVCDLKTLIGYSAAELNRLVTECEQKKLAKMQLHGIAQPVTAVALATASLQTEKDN
# Method in brief: as §1
# ERG = biological target: T4, ERG (Homo sapiens, UniProt P11308 1-479)
# T4 sequence: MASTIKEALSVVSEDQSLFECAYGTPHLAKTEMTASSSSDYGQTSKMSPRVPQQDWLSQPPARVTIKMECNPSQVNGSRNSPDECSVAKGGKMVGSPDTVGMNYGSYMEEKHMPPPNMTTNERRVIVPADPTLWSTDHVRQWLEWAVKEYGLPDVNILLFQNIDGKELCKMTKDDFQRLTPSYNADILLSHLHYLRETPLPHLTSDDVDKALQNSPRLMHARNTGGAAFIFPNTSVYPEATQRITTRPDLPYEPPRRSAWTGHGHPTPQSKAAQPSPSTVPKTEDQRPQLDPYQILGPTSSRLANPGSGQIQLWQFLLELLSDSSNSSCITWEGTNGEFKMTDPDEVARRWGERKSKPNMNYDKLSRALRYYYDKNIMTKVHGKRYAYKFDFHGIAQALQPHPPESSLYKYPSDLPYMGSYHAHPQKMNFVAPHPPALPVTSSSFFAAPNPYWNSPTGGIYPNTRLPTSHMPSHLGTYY
# Method in brief: as §1
# ELF1 = ELF1 (Homo sapiens, UniProt P32519 1-619)
# Method in brief: as §1
# EHF = biological target: T5, EHF (Homo sapiens, UniProt Q9NZC4 1-300)
# T5 sequence: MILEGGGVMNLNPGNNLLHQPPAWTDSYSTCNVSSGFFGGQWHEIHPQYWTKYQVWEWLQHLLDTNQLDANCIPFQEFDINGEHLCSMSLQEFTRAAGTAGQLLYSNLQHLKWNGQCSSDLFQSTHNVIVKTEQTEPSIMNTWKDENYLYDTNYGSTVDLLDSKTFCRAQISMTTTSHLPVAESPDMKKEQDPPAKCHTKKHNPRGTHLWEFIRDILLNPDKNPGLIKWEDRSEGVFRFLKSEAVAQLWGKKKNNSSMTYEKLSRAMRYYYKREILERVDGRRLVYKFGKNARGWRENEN
# Method in brief: as §1
# SPI1 = SPI1 (Homo sapiens, UniProt P17947 1-270)
# Method in brief: as §1
# SPIB = SPIB (Homo sapiens, UniProt Q01892 1-262)
# Method in brief: as §1
# ELK3 = biological target: T6, ELK3 (Homo sapiens, UniProt P41970 1-407)
# T6 sequence: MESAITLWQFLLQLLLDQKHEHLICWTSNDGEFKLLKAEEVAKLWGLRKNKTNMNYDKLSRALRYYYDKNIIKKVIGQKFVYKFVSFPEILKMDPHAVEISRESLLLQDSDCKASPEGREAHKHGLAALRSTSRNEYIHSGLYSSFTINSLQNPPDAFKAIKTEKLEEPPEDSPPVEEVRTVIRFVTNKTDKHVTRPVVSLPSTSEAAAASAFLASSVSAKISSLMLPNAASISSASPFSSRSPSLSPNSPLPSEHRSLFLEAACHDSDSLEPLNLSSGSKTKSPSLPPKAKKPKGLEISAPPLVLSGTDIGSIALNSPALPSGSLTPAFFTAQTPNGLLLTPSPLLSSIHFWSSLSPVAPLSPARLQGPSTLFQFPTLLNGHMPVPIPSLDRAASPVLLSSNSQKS
# Method in brief: as §1
# SPIB, sequence (Q01892 whole entry): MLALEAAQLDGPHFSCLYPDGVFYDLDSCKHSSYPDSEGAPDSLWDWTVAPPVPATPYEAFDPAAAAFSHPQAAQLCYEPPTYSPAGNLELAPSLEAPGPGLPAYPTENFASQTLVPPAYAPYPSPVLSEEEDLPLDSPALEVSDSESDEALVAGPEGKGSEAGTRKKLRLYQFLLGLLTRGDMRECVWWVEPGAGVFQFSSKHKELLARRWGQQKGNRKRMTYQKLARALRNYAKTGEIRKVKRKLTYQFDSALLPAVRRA
# ELF1, sequence (P32519 whole entry): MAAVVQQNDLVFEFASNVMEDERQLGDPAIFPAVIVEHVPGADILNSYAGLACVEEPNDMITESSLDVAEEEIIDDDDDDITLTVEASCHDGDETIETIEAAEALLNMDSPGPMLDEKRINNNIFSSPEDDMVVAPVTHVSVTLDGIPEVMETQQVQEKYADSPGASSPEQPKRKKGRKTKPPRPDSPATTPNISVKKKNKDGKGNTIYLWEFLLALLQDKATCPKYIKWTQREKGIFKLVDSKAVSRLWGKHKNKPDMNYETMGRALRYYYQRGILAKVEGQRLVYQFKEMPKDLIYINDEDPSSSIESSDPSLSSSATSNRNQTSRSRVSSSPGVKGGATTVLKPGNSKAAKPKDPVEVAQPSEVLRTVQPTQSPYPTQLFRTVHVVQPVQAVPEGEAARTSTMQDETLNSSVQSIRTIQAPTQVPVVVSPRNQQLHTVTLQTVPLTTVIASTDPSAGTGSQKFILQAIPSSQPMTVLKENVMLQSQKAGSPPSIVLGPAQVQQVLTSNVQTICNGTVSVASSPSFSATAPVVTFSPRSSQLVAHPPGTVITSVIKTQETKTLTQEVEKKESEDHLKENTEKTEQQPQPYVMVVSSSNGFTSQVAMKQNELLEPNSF
Sequence,binding signal (FLI1),binding signal (ELK1),binding signal (GABPA),binding signal (ERG),binding signal (ELF1),binding signal (EHF),binding signal (SPI1),binding signal (SPIB),binding signal (ELK3)
GCTATA,"1.17 fold enrichment (6-mer frequency, TF over GST control)","1.11 fold enrichment (6-mer frequency, TF over GST control)","1.16 fold enrichment (6-mer frequency, TF over GST control)","1.16 fold enrichment (6-mer frequency, TF over GST control)","1.19 fold enrichment (6-mer frequency, TF over GST control)","1.16 fold enrichment (6-mer frequency, TF over GST control)","1.09 fold enrichment (6-mer frequency, TF over GST control)","1.25 fold enrichment (6-mer frequency, TF over GST control)","1.24 fold enrichment (6-mer frequency, TF over GST control)"
CTTCAC,"1.47 fold enrichment (6-mer frequency, TF over GST control)","1.42 fold enrichment (6-mer frequency, TF over GST control)","1.38 fold enrichment (6-mer frequency, TF over GST control)","1.45 fold enrichment (6-mer frequency, TF over GST control)","1.45 fold enrichment (6-mer frequency, TF over GST control)","1.41 fold enrichment (6-mer frequency, TF over GST control)","1.37 fold enrichment (6-mer frequency, TF over GST control)","1.41 fold enrichment (6-mer frequency, TF over GST control)","1.38 fold enrichment (6-mer frequency, TF over GST control)"
TACTTG,"1.39 fold enrichment (6-mer frequency, TF over GST control)","1.39 fold enrichment (6-mer frequency, TF over GST control)","1.34 fold enrichment (6-mer frequency, TF over GST control)","1.18 fold enrichment (6-mer frequency, TF over GST control)","1.32 fold enrichment (6-mer frequency, TF over GST control)","1.32 fold enrichment (6-mer frequency, TF over GST control)","1.27 fold enrichment (6-mer frequency, TF over GST control)","1.44 fold enrichment (6-mer frequency, TF over GST control)","1.35 fold enrichment (6-mer frequency, TF over GST control)"
ACCTAA,"1.19 fold enrichment (6-mer frequency, TF over GST control)","1.08 fold enrichment (6-mer frequency, TF over GST control)","1.17 fold enrichment (6-mer frequency, TF over GST control)","1.13 fold enrichment (6-mer frequency, TF over GST control)","1.18 fold enrichment (6-mer frequency, TF over GST control)","1.12 fold enrichment (6-mer frequency, TF over GST control)","1.2 fold enrichment (6-mer frequency, TF over GST control)","1.19 fold enrichment (6-mer frequency, TF over GST control)","1.2 fold enrichment (6-mer frequency, TF over GST control)"
CGTTTC,"1.76 fold enrichment (6-mer frequency, TF over GST control)","1.68 fold enrichment (6-mer frequency, TF over GST control)","1.69 fold enrichment (6-mer frequency, TF over GST control)","1.98 fold enrichment (6-mer frequency, TF over GST control)","1.71 fold enrichment (6-mer frequency, TF over GST control)","1.83 fold enrichment (6-mer frequency, TF over GST control)","1.79 fold enrichment (6-mer frequency, TF over GST control)","1.75 fold enrichment (6-mer frequency, TF over GST control)","1.72 fold enrichment (6-mer frequency, TF over GST control)"
CTGACT,"1.25 fold enrichment (6-mer frequency, TF over GST control)","1.26 fold enrichment (6-mer frequency, TF over GST control)","1.29 fold enrichment (6-mer frequency, TF over GST control)","1.22 fold enrichment (6-mer frequency, TF over GST control)","1.32 fold enrichment (6-mer frequency, TF over GST control)","1.31 fold enrichment (6-mer frequency, TF over GST control)","1.27 fold enrichment (6-mer frequency, TF over GST control)","1.43 fold enrichment (6-mer frequency, TF over GST control)","1.26 fold enrichment (6-mer frequency, TF over GST control)"
ATGCTA,"1.21 fold enrichment (6-mer frequency, TF over GST control)","1.2 fold enrichment (6-mer frequency, TF over GST control)","1.25 fold enrichment (6-mer frequency, TF over GST control)","1.27 fold enrichment (6-mer frequency, TF over GST control)","1.23 fold enrichment (6-mer frequency, TF over GST control)","1.28 fold enrichment (6-mer frequency, TF over GST control)","1.22 fold enrichment (6-mer frequency, TF over GST control)","1.21 fold enrichment (6-mer frequency, TF over GST control)","1.37 fold enrichment (6-mer frequency, TF over GST control)"
CCCATA,"1.23 fold enrichment (6-mer frequency, TF over GST control)","1.26 fold enrichment (6-mer frequency, TF over GST control)","1.33 fold enrichment (6-mer frequency, TF over GST control)","1.24 fold enrichment (6-mer frequency, TF over GST control)","1.21 fold enrichment (6-mer frequency, TF over GST control)","1.13 fold enrichment (6-mer frequency, TF over GST control)","1.18 fold enrichment (6-mer frequency, TF over GST control)","1.34 fold enrichment (6-mer frequency, TF over GST control)","1.21 fold enrichment (6-mer frequency, TF over GST control)"
